Source: the supplement of paper PMC12636033
± gives the standard deviation of the averaged measurements. The full ranking holds about 33,000 sequences; the median of “E-score (rank enrichment, -0.5 to 0.5)” is about -0.0075, and the highest 2% start at about 0.23. The list comes from a sample in which the highest values are over-represented; it also holds similar and randomly drawn sequences.

test system: WT Max(13-93) synthetic (M65Nle); experiment: PBM 8-mer E-score (E-score (rank enrichment, -0.5 to 0.5)); higher = stronger preferential binding
Description: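 Protein binding microarray (universal PBM chip covering all 10-mers in fixed probe flanks) with chemically synthesized human Max(13-93) bHLH-LZ analogs (not full-length Max) bearing noncanonical residues (hArg, Tha, Aib, Nle at 65) and aromatic Cys staples. Read-out per 8-mer (and its reverse complement): E-score (rank-based enrichment, -0.5 to 0.5) and Z-score of median probe intensity.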

In order of rising “PBM 8-mer E-score” value:
1. CCAGCCGA  -0.272 ± 0.029
2. CTGAACGC  -0.243 ± 0.0048
3. AACCACAG  -0.196 ± 0.12
4. CCTCGATA  -0.157 ± 0.014
5. CCTAAACG  -0.145 ± 0.043
6. AGAGTGAA  -0.133 ± 0.058
7. AGGTGTCC  -0.128 ± 0.054
8. GTGAGTCA  -0.117 ± 0.064
9. GATGTGGC  -0.117 ± 0.057
10. AGAGAGCG  -0.102 ± 0.039
11. TATGCTGA  -0.0828 ± 0.1
12. CATCGTGG  -0.0807 ± 0.055
13. CAGGGTCA  -0.0768 ± 0.019
14. CAGACATC  -0.0722 ± 0.089
15. TAGGCCAA  -0.0597 ± 0.035
16. AATACGGT  -0.059 ± 0.026
17. ACCCACGA  -0.0551 ± 0.047
18. CACCATTA  -0.0432 ± 0.14
19. GACTAAAA  -0.0397 ± 0.075
20. CTGCCAAG  -0.0342 ± 0.067
21. GATTCCAC  -0.0239 ± 0.16
22. GAATCACA  -0.023 ± 0.11
23. CCCTTTGC  -0.0228 ± 0.044
24. ATTTCTAA  -0.0149 ± 0.032
25. ACTTGATC  -0.0132 ± 0.16
26. CCGGCACG  -0.00989 ± 0.099
27. AAATCCAG  -0.00945 ± 0.12
28. AGAAGAAA  -0.0012 ± 0.042
29. ACCAAAGA  0.003 ± 0.046
30. AAATCTCG  0.017 ± 0.054
31. ATCCACAG  0.0193 ± 0.067
32. AGTATAAC  0.0201 ± 0.0067
33. ATCCACAA  0.0288 ± 0.05
34. AATGTGGC  0.0312 ± 0.0053
35. AATCACGA  0.0321 ± 0.13
36. ATTTCTAG  0.0411 ± 0.07
37. GGCGTTTA  0.0435 ± 0.017
38. AACCATTG  0.0448 ± 0.0034
39. AACCATGG  0.0463 ± 0.13
40. CTATAACC  0.0479 ± 0.05
41. ACATCACG  0.0554 ± 0.057
42. CGTTAGGC  0.0594 ± 0.11
43. GTCTTTAA  0.0691 ± 0.12
44. ATATAACC  0.0791 ± 0.029
45. CATGGGGG  0.0813 ± 0.1
46. CTTTCTAA  0.0817 ± 0.047
47. CAATCACC  0.0883 ± 0.0053
48. AGCCACAT  0.0887 ± 0.052
49. GAAGTAAC  0.0916 ± 0.087
50. AATGTGGA  0.0921 ± 0.085
51. TACGTATA  0.094 ± 0.091
52. CATTCTAC  0.0976 ± 0.045
53. AGTATAAA  0.109 ± 0.12
54. ACCCACGC  0.113 ± 0.11
55. CGCAAGCA  0.1148 ± 0.001
56. TCATCACA  0.116 ± 0.011
57. AAATCCAC  0.116 ± 0.058
58. CTATAACA  0.129 ± 0.045
59. ACAATTGC  0.129 ± 0.021
60. AACCATGA  0.145 ± 0.028
61. GATGTGGA  0.152 ± 0.011
62. ATATACCA  0.153 ± 0.019
63. ACCTATTG  0.157 ± 0.01
64. AAATCACA  0.163 ± 0.043
65. AACCACAC  0.173 ± 0.0082
66. AACCACGC  0.178 ± 0.04
67. AATCACGC  0.188 ± 0.042
68. AACCACGA  0.198 ± 0.016
69. TAATCACA  0.201 ± 0.049
70. GTATAACA  0.202 ± 0.035
71. ACATCACA  0.237 ± 0.015
72. AAATCCAT  0.2404 ± 0.0018
73. CAATCACA  0.247 ± 0.019
74. ATTTCTAC  0.247 ± 0.043
75. CATGTGGG  0.257 ± 0.075
76. AGTATAAT  0.259 ± 0.07
77. AACCATGT  0.2698 ± 0.00089
78. CAATCACG  0.274 ± 0.05
79. AACCACAT  0.282 ± 0.045
80. ATCCACAT  0.287 ± 0.022
81. ATATAACG  0.299 ± 0.0035
82. CTTTCTAC  0.317 ± 0.053
83. AACCATTA  0.318 ± 0.052
84. ACCCACGT  0.359 ± 0.02
85. AACCACGT  0.392 ± 0.0086
86. AATCACGT  0.399 ± 0.04
